A short description of assay [1]: P. berghei load reduction in hepatocytes – cell-based, HepG2, luciferase luminescence, HepG2 viability, primary screen (AID 624349; in the data active means parasite load remaining mostly below about 12%, no sharp cut-off; inactive means mostly above about 10%;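 further: 100% = mean of DMSO negative control wells on the same plate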). The note with it: P. berghei liver stage in HepG2, luciferase luminescence, concentration not given here; parasite load remaining: stronger effect = lower value; viability: measured here: HepG2 viability without parasites.
The nature of assay [2]: viability loss with induced miR-34 in A549 – imaging, A549 dox-inducible miR-34, nuclei and caspase counts, primary screen (AID 1347080). The settings on record: A549 miR-34 inducible, Hoechst nuclei count, 48 h.
A short description of assay [3]: chitosan synthesis blockers in C. neoformans – flow cytometry, Cibacron Brilliant Red staining (AID 1347148; call rule not given here;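 further: compound exposure lasted three days at 37 degrees C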). The settings on record: Cryptococcus neoformans chitosan, stronger effect = lower value; at 10 µM unless noted.
Assay [4] can be described thus: compounds altering viability of human ES cells (AID 493140; call rule not given here;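 further: cells exposed to compounds for four days before counting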). The note with it: human embryonic stem cell survival screen; stronger effect = higher value.
[5] abbreviates: stronger effect = lower value, cell number ratio, induced over uninduced.
[6] abbreviates: measured here: relative caspase fold change +Dox/-Dox.
Where [7] appears, read: measured here: total cells with miR-34 induction, stronger effect = lower value.
[8] abbreviates: measured here: total cells without miR-34 induction.

The source made the active and inactive calls.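 How the source made its calls, unless noted: active means compounds whose cell count with miR-34 switched on is under 0.7 times the count with it off; inactive means the rest.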

The source of these data is PubChem BioAssay.

For the compound `NCCC(O)C(=O)N[C@@H]1C[C@H](N)[C@@H](OC2O[C@H](CN)[C@@H](O)[C@H](O)[C@H]2N)[C@H](OC2O[C@H](CO)C(O)[C@H]2O)[C@H]1O` (stereo partly specified), the parasite load remaining in assay [1] was 106% (inactive). For the same compound, the viability – broadly, a read-out of living cells in per cent, often relative to untreated cells – in assay [1] was found to be 91%. The fold change in assay [2] (setting [5]) was 0.815 (inactive); in assay [2] (setting [6]), 1.54. Besides, the cell count in assay [2] (setting [7]) came out at 7990; in assay [2] (setting [8]) it was 9800.

For the compound `c1cncc([C@H]2CCCCN2)c1`, in assay [1], the parasite load remaining is 92.6% (inactive). The viability in assay [1] worked out at 99.3%. The fold change in assay [2] (setting [5]) is 0.89 (inactive); in assay [2] (setting [6]), 1.12. For the same compound, the values for the cell count in assay [2] (setting [7]) and in assay [2] (setting [8]) were 8860 and 9960, respectively.

With `CN1C[C@H](C(=O)N[C@]2(C)C[C@@]3(O)C4CCCN4C(=O)[C@H](Cc4ccccc4)N3C2=O)C=C2c3cccc4[nH]cc(c34)C[C@H]21` (stereo partly specified), the parasite load remaining in assay [1] is 49.1% (inactive). The viability in assay [1] was 102%. Further, the fold change in assay [2] (setting [5]) was 0.836 (inactive); in assay [2] (setting [6]), 6.73. The values for the cell count in assay [2] (setting [7]) and in assay [2] (setting [8]) were 10900 and 13000, respectively.

As to `C=C[C@]12CN(C)[C@@H]3[C@H]4COC(CC41)[C@]1(C(=O)Nc4ccccc41)[C@@H]32`, the parasite load remaining in assay [1] is 100% (inactive). Besides, the viability in assay [1] worked out at 94.8%. Moreover, the figures for the fold change in assay [2] (setting [5]) and in assay [2] (setting [6]) were 0.845 (inactive) and 1.55, respectively. For the same compound, the cell count in assay [2] (setting [7]) was determined as 8470; in assay [2] (setting [8]), 10000.

With `CC[C@H]1C2C[C@H]3[C@@H]4N(C)c5ccccc5C45C[C@H](C2[C@H]5O)N3[C@@H]1O` (stereo partly specified), the parasite load remaining in assay [1] was 126% (inactive). The viability in assay [1] was found to be 98.7%. Further, the fold change was 0.84 (inactive) in assay [2] (setting [5]) and 1.31 in assay [2] (setting [6]). In addition, the cell count in assay [2] (setting [7]) came out at 8780; in assay [2] (setting [8]) it was 10400.

With `CCN1C[C@]2(COC)CC[C@H](O)[C@]34C1[C@](O)([C@@H](OC)[C@H]23)[C@@]1(O)C[C@H](OC)[C@H]2C[C@@H]4[C@@H]1[C@H]2OC`, in assay [1], the parasite load remaining is 79.1% (inactive). In assay [1], the viability turned out to be 102%. Also, the fold change in assay [2] (setting [5]) was 0.871 (inactive); in assay [2] (setting [6]), 0.967. Further, the cell count in assay [2] (setting [7]) worked out at 9200; in assay [2] (setting [8]), 10600.

For the compound `CCN1C[C@]2(C)CC[C@H](O)[C@]34C1[C@H](C[C@H]23)[C@@]1(O)C[C@H](OC)[C@H]2C[C@@H]4[C@@H]1C2O` (stereo partly specified), the parasite load remaining in assay [1] is 57.3% (inactive). Besides, in assay [1], the viability was 100%. Besides, the fold change in assay [2] (setting [5]) is 0.863 (inactive); in assay [2] (setting [6]), 1.17. Further, the cell count was 9000 in assay [2] (setting [7]) and 10400 in assay [2] (setting [8]).

As to `C[C@@]1(CO)[C@H]2CC[C@@H]3C[C@H]4C[C@@]3(CC[C@@]4(O)CO)[C@]2(C)CC[C@@H]1O`, the fold fluorescence in assay [3] is 13 [at 147.7 µM] (inactive).

In the case of `COc1cc2c(c(OC)c1OC)-c1ccc(O)c(=O)cc1[C@@H](N)CC2`, in assay [1], the parasite load remaining was 106% (inactive). Besides, the viability in assay [1] was found to be 105%. Moreover, the fold change in assay [2] (setting [5]) was 0.884 (inactive); in assay [2] (setting [6]), 1.33. Moreover, the cell count stood at 5720 in assay [2] (setting [7]) and 6460 in assay [2] (setting [8]).

For `COc1ccc(C(=O)OC2C[C@H]3CC[C@H](C2)N3C)cc1OC` (stereo partly specified), the parasite load remaining in assay [1] was 72.9% (inactive). Besides, the viability in assay [1] was determined as 108%. The fold change in assay [2] (setting [5]) is 0.888 (inactive); in assay [2] (setting [6]) it was 1.53. The figures for the cell count in assay [2] (setting [7]) and in assay [2] (setting [8]) were 9600 and 10800, respectively.

For `C[N+]1=Cc2cc3c(cc2CC1)OCO3`, the parasite load remaining in assay [1] is 30.1% (inactive). In assay [1], the viability came out at 46.5%. For the same compound, the fold change in assay [2] (setting [5]) is 0.917 (inactive); in assay [2] (setting [6]), 1.08. In addition, the cell count in assay [2] (setting [7]) came to 9060; in assay [2] (setting [8]) it was 9880.

Regarding `C[C@H]1O[C@@H](OC2CC[C@]3(C=O)[C@H]4CC[C@]5(C)[C@@H](C6=CC(=O)OC6)CC[C@]5(O)[C@@H]4CC[C@]3(O)C2)C[C@H](O)[C@@H]1O` (stereo partly specified), the parasite load remaining in assay [1] was 0.83% (inactive). In assay [1], the viability was 69.5%. The fold change in assay [2] (setting [5]) is 0.718 (inactive); in assay [2] (setting [6]) it was 1.73. The cell count in assay [2] (setting [7]) amounted to 1040; in assay [2] (setting [8]), 1440.

`CN1CCC2=C[C@H](O)[C@H]3OC(=O)c4cc5c(cc4[C@H]3[C@@H]21)OCO5`: in assay [1], the parasite load remaining was 42.8% (inactive). For the same compound, the viability in assay [1] came out at 96.9%. Besides, the fold change in assay [2] (setting [5]) is 0.881 (inactive); in assay [2] (setting [6]), 1.04. The cell count in assay [2] (setting [7]) came out at 6350; in assay [2] (setting [8]), 7210.

`COc1cc2c(cc1O)[C@@H]1Cc3ccc(OC)c(O)c3CN1CC2`: the parasite load remaining in assay [1] was 152% (inactive). The viability in assay [1] came to 92.5%. In addition, the fold change is 0.78 (inactive) in assay [2] (setting [5]) and 1.3 in assay [2] (setting [6]). Further, the cell count in assay [2] (setting [7]) was 2600; in assay [2] (setting [8]) it was 3330.

For the compound `CCN1C[C@]2(C)CC[C@H](OC)[C@@]34C1[C@]1(OCO[C@@]15C[C@H](OC)[C@H]1C[C@]3(O)[C@@H]5[C@H]1OC)[C@@H](OC(C)=O)[C@H]24`, the parasite load remaining in assay [1] is 91.7% (inactive). Moreover, the viability in assay [1] is 96.9%. Besides, the results for the fold change in assay [2] (setting [5]) and in assay [2] (setting [6]) were 0.951 (inactive) and 0.675, respectively. In addition, the cell count in assay [2] (setting [7]) turned out to be 10000; in assay [2] (setting [8]), 10500.

For the compound `CC[C@@H](C)C(=O)O[C@H]1[C@H](O)[C@H]2[C@@H](CN3C[C@@H](C)CC[C@H]3[C@@]2(C)O)C2C[C@]34O[C@@]5(O)[C@@H](OC(=O)[C@](C)(O)CC)CC[C@@]3(C)[C@@H]5[C@@H](OC(C)=O)[C@@H](OC(C)=O)[C@H]4[C@@]21O` (stereo partly specified), the parasite load remaining in assay [1] was 119% (inactive). Also, in assay [1], the viability is 111%. In addition, the fold change in assay [2] (setting [5]) is 0.898 (inactive); in assay [2] (setting [6]) it was 1.61. Also, the cell count is 9180 in assay [2] (setting [7]) and 10200 in assay [2] (setting [8]).

In the case of `CCN1C[C@]2(COC)CC[C@H](OC)[C@@]34C1[C@]1(OCO[C@@]15C[C@H](OC)[C@H]1C[C@@H]3[C@@H]5[C@H]1OC)[C@@H](O)[C@H]24`, the parasite load remaining in assay [1] was 79.2% (inactive). Moreover, the viability in assay [1] came to 96.3%. The fold change was 0.844 (inactive) in assay [2] (setting [5]) and 1.35 in assay [2] (setting [6]). Moreover, the cell count in assay [2] (setting [7]) amounted to 8580; in assay [2] (setting [8]) it was 10200.

Regarding `C=C1[C@@H]2CC[C@H]3[C@]4(C)C[C@H](O[C@H]5O[C@H](CO)[C@@H](OS(=O)(=O)O)[C@H](OS(=O)(=O)O)[C@H]5OC(=O)CC(C)C)C[C@@H](C(=O)O)[C@H]4CC[C@]3(C2)[C@H]1O`, the parasite load remaining in assay [1] was 72.2% (inactive). The viability in assay [1] is 97.4%. The fold change in assay [2] (setting [5]) is 0.879 (inactive); in assay [2] (setting [6]) it was 0.935. The cell count in assay [2] (setting [7]) stood at 8890; in assay [2] (setting [8]) it was 10100.

Turning to `C=C1[C@@H](O)[C@]23C[C@@H]1[C@@H](O)C[C@H]2[C@@]12C4[C@@H]3C[C@@H]1[C@@](C)(CC[C@@H]2O)CN4CC`, the parasite load remaining in assay [1] was 76.8% (inactive). The viability in assay [1] was found to be 104%. The fold change was 0.894 (inactive) in assay [2] (setting [5]) and 0.861 in assay [2] (setting [6]). The cell count in assay [2] (setting [7]) amounted to 8910; in assay [2] (setting [8]), 9970.

For the compound `CC(Cc1ccccc1)NCCC(c1ccccc1)c1ccccc1` (stereo unspecified) (tested in a mixture with another compound), the parasite load remaining in assay [1] is 65.1% (inactive). Besides, the viability in assay [1] was found to be 77.8%. The fold change was 0.804 (inactive) in assay [2] (stronger effect = lower value) and 1.52 in assay [2] (setting [6]). The cell count in assay [2] (setting [7]) stood at 5460; in assay [2] (setting [8]) it was 6790.

Regarding `COc1cc(C(=O)OC2C[C@H]3CC[C@@H](C2)N3C)ccc1O` (stereo partly specified), in assay [1], the parasite load remaining is 90.6% (inactive). Also, the viability in assay [1] stood at 98.9%. The fold change in assay [2] (stronger effect = lower value) was 0.903 (inactive); in assay [2] (setting [6]) it was 1.48. Besides, the cell count was 8240 in assay [2] (setting [7]) and 9120 in assay [2] (setting [8]).

Regarding `C[C@H]1CC[C@@H]2[C@@H](C)[C@H]3[C@H](C[C@H]4[C@@H]5CC=C6C[C@@H](O[C@@H]7O[C@H](CO)[C@H](O)[C@H](O[C@@H]8O[C@H](CO)[C@@H](O)[C@H](O)[C@H]8O)[C@H]7O[C@@H]7O[C@@H](C)[C@H](O)[C@@H](O)[C@H]7O)CC[C@]6(C)[C@H]5CC[C@]34C)N2C1`, the parasite load remaining in assay [1] is 143% (inactive). In addition, the viability in assay [1] came out at 114%. The fold change in assay [2] (setting [5]) is 0.926 (inactive); in assay [2] (setting [6]), 1.19. The cell count stood at 8230 in assay [2] (setting [7]) and 8880 in assay [2] (setting [8]).

Consider `CC1=C2C[C@@H]3[C@H](CC=C4C[C@H](O)CC[C@]43C)[C@H]2CC[C@@]12O[C@H]1C[C@@H](C)CN[C@@H]1[C@@H]2C`, for which the fold fluorescence in assay [3] was 14.9 [at 121.5 µM] (inactive).

Take `CN(C)[C@@H]1C(=O)C(C(N)=O)=C(O)[C@@]2(O)C(=O)C3=C(O)c4c(O)ccc(Cl)c4[C@@](C)(O)C3C[C@@H]12` (stereo partly specified): in assay [1], the parasite load remaining is 51% (inactive). Moreover, the viability in assay [1] was 46.7%. Further, the fold change in assay [2] (setting [5]) is 0.828 (inactive); in assay [2] (setting [6]) it was 1.43. The cell count in assay [2] (setting [7]) came out at 7670; in assay [2] (setting [8]) it was 9260.

Consider `CC1=CC(=O)C2=C(C)C[C@H](O)[C@@H]3[C@H](OC(=O)[C@H]3C)[C@@H]12`, for which the survival in assay [4] was 7.92 (inactive). Moreover, the parasite load remaining in assay [1] is 98.5% (inactive). Also, the viability in assay [1] worked out at 100%. Moreover, the fold change was 0.829 (inactive) in assay [2] (stronger effect = lower value) and 1.6 in assay [2] (setting [6]). For the same compound, the cell count in assay [2] (setting [7]) worked out at 8050; in assay [2] (setting [8]), 9720.
